Results taken from PubChem BioAssay (NCATS).
“And” between values parts separate entries of the source, which are not always exact repeats. Equal values may be shown once. Results filed as inconclusive are left out. The source made the active and inactive calls. Unless noted, calls come from the whole dose curve; as a rule, active = well fitted curve in the direction sought with a large enough effect; inconclusive = small, poorly fitted or top-dose-only effect, or another doubt; inactive = no such curve, though single readings can be large; an effect the other way counts as inactive or inconclusive.

Assays:
[1] = qHTS assay for small molecule disruptors of the mitochondrial membrane potential - 1 hr assay (AID 651754; calls by dose curve; note: % is set by controls: 0 for no effect and ±100 for the full control effect; nearly all actives have a fitted effect of over 35% in size)
Outline: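 Loss of mitochondrial potential shifts the cationic dye from red mitochondrial aggregates to green cytoplasmic monomers. Cells (HepG2) are treated with compound for 1 hr before a 30 min dye incubation at 37C.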

[2] = target: Tumor necrosis factor (Homo sapiens) (UniProt P01375); assay: qHTS assay to identify small molecules that stimulate Tumor Necrosis Factor-alpha (TNF-alpha) secretion (AID 651757; active = well fitted curve in the direction sought with a large enough effect in the signal ratio; the % refers to the signal ratio; note: 0% is about no effect)
Outline: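 Human monocytic THP-1 cells are plated, treated with compound and held at 37 C for 17 hrs. Labeled anti-TNF-alpha antibody mixture is then added; after 3 hr at room temperature, TR-FRET signal reports secreted TNF-alpha.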

[3] = target: Peroxisome proliferator-activated receptor alpha (Homo sapiens) (UniProt Q07869); assay: qHTS assay for small molecule agonists of the peroxisome proliferator-activated receptor alpha (PPARalpha) signaling pathway (AID 651778); conditions: PathHunter PPARalpha complementation, chemiluminescence, 6 h; active compounds read high; note: % of control where 0% means no effect
Outline: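 Cells plated at 2,000/well and held overnight at 37 C, 5% CO2, then compound added by pin tool for 6 hr; after PathHunter detection reagent and 60 min at room temperature, chemiluminescence from enzyme complementation was read.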

[4] = target: Nuclear receptor ROR-gamma (Homo sapiens) (UniProt P51449); assay: qHTS assay for small molecule antagonists of the retinoid-related orphan receptor gamma (ROR-gamma) signaling pathway (AID 651802);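 note: CHO cells with doxycycline-induced ROR-gamma expression; series mostly up to about 92 µM; % is set by controls: 0 for no effect and ±100 for the full control effect; nearly all actives have a fitted effect of over 60% in size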
Outline: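 Steps: cells dispensed; compound or DMSO transferred by pin tool; doxycycline added to induce the ROR response element-driven luciferase; plates held 16hr at 37C; ONE-Glo added and luminescence measured.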

[5] = qHTS assay for small molecule agonists of the antioxidant response element (ARE) signaling pathway measured by Nrf2-dependant transcriptional activity (AID 720636; active = well fitted curve in the direction sought with a large enough effect in the repeat runs; an effect the other way counts as inactive or inconclusive;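 note: HepG2 cells with an ARE-driven luciferase reporter; % of control where 0% means no effect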)
Outline: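 Cells: ARE-luc HepG2 with Nrf2-responsive luciferase. Medium contained 1% dialyzed FBS. Compound exposure lasted 16 hr at 37 C and 5% CO2, followed by ONE-Glo luciferase detection.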

[6] = qHTS assay for small molecule antagonists of the retinoid-related orphan receptor gamma (ROR-gamma) signaling pathway - cell viability counter screen (AID 720652; active = well fitted curve in the direction sought with a large enough effect in the repeat runs; an effect the other way counts as inactive or inconclusive;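 note: CHO reporter cells with doxycycline-induced ROR-gamma expression; series mostly up to about 92 µM; compound exposure lasted 16 hr before ATP read; % is set by controls: 0 for no effect and ±100 for the full control effect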)
Outline: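 Steps: seed CHO cells bearing TET-inducible ROR and ROR response element-luciferase; rest 5 hr at 37 C; add compound, then doxycycline; incubate 16 hr; add CellTiter-Glo and read luminescence as ATP-based viability.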

[7] = qHTS assay for small molecule agonists of the antioxidant response element (ARE) signaling pathway measured by Nrf2-dependant transcriptional activity - cell viability counter screen (AID 720653; active = well fitted curve in the direction sought with a large enough effect in the repeat runs; an effect the other way counts as inactive or inconclusive; note: % is set by controls: 0 for no effect and ±100 for the full control effect); conditions: ARE-bla HepG2 viability, CellTiter-Glo ATP luminescence, 16 h; active compounds read low
Outline: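 ARE-bla HepG2 cells (2,000/well) rested 5 hrs at 37C/5% CO2, then exposed to compounds in DMSO for 16 hrs. Viability was read in the same wells as intracellular ATP by luminescence, 30 min at room temperature after reagent addition.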

[8] = qHTS assay for cell viability of HEK293 cells (AID 743288); conditions: ATP luminescence (CellTiter-Glo), 18 h, active compounds read low; note: % is set by controls: 0 for no effect and ±100 for the full control effect; nearly all actives have a fitted effect of over 50% in size
Outline: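 Steps: plate 2,000 parental HEK293 cells per well; incubate ≥5 h, 37 C; add compounds in DMSO; incubate 18 h, 37 C; add CellTiter-Glo; wait 30 min at room temperature; read luminescence.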

[9] = qHTS assay for cell viability of the p53RE-bla HCT-116 cell line (AID 743292); note: % is set by controls: 0 for no effect and ±100 for the full control effect; nearly all actives have a fitted effect of over 55% in size
Outline: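 HCT-116 p53RE-bla cells seeded 4,000/well; 5 h at 37 C; compound (DMSO) added; 16 h at 37 C; CellTiter-Glo added, 30 min RT; luminescence read.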

[10] = target: Nuclear receptor subfamily 1 group I member 2 (Rattus norvegicus) (UniProt Q9R1A7); assay: qHTS assay for small molecule activators of the rat pregnane X receptor (rPXR) signaling pathway (AID 651751; call rule not given here; note: 0% is about no effect); conditions: rPXR reporter cells, luciferase (One-Glo), 24 h
[11] = qHTS assay for small molecule activators of the human pregnane X receptor (PXR) signaling pathway (AID 720659; call rule not given here; note: 0% is about no effect)
[12] = qHTS assay for environmental chemicals that activate the Aryl hydrocarbon Receptor (AhR) signaling pathway (AID 651777); conditions: 1A2-DRE human hepatoma cells, luciferase, 24 h; activation: active compounds read high; note: % of control where 0% means no effect; nearly all actives have a fitted effect of over 15% in size
Outline: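 1A2-DRE human hepatoma reporter line; 1,200 cells/well; cmpd or DMSO 24 h, 37 C/5% CO2; One-Glo 30 min RT; luciferase lum.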

[13] = qHTS assay for small molecule disruptors of the mitochondrial membrane potential - 5 hr assay (AID 651755; calls by dose curve; note: % is set by controls: 0 for no effect and ±100 for the full control effect; nearly all actives have a fitted effect of over 40% in size)
Outline: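 Seed HepG2 overnight, add compound, incubate 5 hr at 37C and 5% CO2, stain 30 min with Mito-MPS, then measure monomer (490/535 nm) and aggregate (540/590 nm) fluorescence.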

[14] = qHTS assay to identify small molecules that stimulate interleukin-8 (IL-8) secretion (AID 651758; active = well fitted activation curve with a large enough effect in the signal ratio; the % refers to the signal ratio; note: 0% is about no effect)
Outline: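 Quantitative HTS in THP-1 monocytic cells at 2000 cells per well, with 16 hrs compound incubation at 37 C. IL-8 in the medium was then quantified by HTRF immunoassay, read after 1-3 hrs at room temperature.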

Peroxisome proliferator-activated receptor alpha (Homo sapiens), sequence (Q07869 whole entry, looked up): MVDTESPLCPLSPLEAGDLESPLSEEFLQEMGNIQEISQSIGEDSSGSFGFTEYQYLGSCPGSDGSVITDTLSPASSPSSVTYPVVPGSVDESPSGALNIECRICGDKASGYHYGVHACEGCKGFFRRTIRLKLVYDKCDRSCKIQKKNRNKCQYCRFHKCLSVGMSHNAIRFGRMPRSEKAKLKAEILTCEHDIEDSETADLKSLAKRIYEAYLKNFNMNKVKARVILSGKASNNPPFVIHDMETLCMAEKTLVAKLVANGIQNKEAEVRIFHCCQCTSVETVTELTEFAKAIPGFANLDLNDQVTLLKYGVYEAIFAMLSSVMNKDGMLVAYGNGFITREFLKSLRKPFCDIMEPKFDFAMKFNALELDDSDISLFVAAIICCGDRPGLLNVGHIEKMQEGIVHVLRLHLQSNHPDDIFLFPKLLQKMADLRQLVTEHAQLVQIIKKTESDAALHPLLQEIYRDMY
Tumor necrosis factor (Homo sapiens), sequence (P01375 whole entry, looked up): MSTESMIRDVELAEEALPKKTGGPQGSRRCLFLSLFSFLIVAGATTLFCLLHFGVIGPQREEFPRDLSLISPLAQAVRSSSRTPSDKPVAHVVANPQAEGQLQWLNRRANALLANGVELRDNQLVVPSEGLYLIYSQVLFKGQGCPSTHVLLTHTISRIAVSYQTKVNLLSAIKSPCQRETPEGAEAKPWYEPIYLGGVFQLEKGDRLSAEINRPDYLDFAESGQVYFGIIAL
Nuclear receptor subfamily 1 group I member 2 (Rattus norvegicus), sequence (Q9R1A7 whole entry, looked up): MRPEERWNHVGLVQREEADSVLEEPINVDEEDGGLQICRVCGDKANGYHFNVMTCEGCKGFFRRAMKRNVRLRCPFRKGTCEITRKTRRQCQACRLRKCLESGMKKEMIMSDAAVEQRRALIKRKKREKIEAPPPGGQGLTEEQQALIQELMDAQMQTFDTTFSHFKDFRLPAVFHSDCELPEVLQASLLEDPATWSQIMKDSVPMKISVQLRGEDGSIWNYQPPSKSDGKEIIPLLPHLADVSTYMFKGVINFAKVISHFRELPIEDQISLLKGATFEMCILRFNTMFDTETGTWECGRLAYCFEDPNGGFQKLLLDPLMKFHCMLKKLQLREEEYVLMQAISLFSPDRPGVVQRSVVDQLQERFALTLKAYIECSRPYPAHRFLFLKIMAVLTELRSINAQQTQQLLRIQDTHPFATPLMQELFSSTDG
Nuclear receptor ROR-gamma (Homo sapiens), sequence (P51449 whole entry, looked up): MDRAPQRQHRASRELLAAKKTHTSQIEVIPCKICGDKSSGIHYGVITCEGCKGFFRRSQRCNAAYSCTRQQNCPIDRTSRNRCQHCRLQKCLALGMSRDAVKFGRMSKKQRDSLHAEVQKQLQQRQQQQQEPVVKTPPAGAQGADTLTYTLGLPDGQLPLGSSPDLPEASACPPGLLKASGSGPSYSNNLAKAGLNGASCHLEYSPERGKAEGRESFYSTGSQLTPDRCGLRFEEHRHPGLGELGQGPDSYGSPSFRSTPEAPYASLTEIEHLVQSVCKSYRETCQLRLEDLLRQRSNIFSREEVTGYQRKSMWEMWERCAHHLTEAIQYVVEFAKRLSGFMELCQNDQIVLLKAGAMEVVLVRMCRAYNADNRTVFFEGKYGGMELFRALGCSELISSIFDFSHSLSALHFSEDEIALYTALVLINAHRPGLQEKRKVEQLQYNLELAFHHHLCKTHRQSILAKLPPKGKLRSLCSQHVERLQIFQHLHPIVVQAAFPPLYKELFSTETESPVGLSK

CCCCC(CC)C(=O)O (stereo not given)
inactive: Potency [1] | Potency [2] | max response [3] -2.43% | Potency [4] | outcome [5] | Potency [6] | max response [7] -5.11% | max response [8] -7.06% | Potency [9] | max response [10] 1.13% | outcome [11]

c1ccc2c(c1)Oc1ccccc1S2
inactive: Potency [1] | Potency [2] | Potency [4] | outcome [5] | Potency [6] | max response [7] 6.9% | max response [8] 0.655% | Potency [9] | max response [10] -3.68% | outcome [11]

CCC(C)(C)C(=O)O
inactive: Potency [1] | Potency [2] | activation [12] 0.179% | max response [3] -5.15% | Potency [4] | outcome [5] | Potency [6] | max response [7] -0.295% | max response [8] -3.48% | Potency [9] | max response [10] 5.04% | outcome [11]

ClC/C=C/CCl
inactive: Potency [1] | Potency [2] | max response [3] 1.16% | outcome [5] | Potency [6] | max response [7] -6.38% | max response [8] 4.84% | Potency [9] | max response [10] 5.09% | outcome [11]

CN(C)c1cccc(O)c1
inactive: Potency [1] | activation [12] 6.91% | max response [3] -3.12% | outcome [5] | Potency [6] | max response [7] -0.49% | max response [8] -2.96% | Potency [9] | max response [10] 1.23% | outcome [11]

CCCCC(=O)N(C)C
inactive: Potency [13] | Potency [2] | activation [12] 1.62% | max response [3] -3.71% | Potency [4] | outcome [5] | Potency [6] | max response [7] -1.17% | max response [8] -5.96% | Potency [9] | max response [10] -1.49% | outcome [11]

O=Cc1ccc(C(=O)O)cc1
inactive: Potency [1] | Potency [2] | activation [12] -0.237% | max response [3] -5.11% | Potency [4] | outcome [5] | Potency [6] | max response [7] -13.7% | max response [8] -0.895% | Potency [9] | max response [10] -2.3% | outcome [11]

OC/C(Br)=C(\Br)CO
inactive: Potency [13] | Potency [2] | Potency [14] | activation [12] -1.6% | max response [3] -6.37% | Potency [4] | outcome [5] | Potency [6] | max response [7] 1.49% | max response [8] 0.0424% | Potency [9] | max response [10] 0.247% | outcome [11]

Nc1cccc(C(F)(F)F)c1
inactive: Potency [13] | Potency [2] | Potency [14] | activation [12] 0.706% and 0.403% | max response [3] -0.773% and -2.14% | Potency [4] | outcome [5] | max response [7] 1.34% and -3.53% | max response [8] -2.53% and -9.98% | Potency [9] | max response [10] -1.26% and 1.53%

Cc1cc([N+](=O)[O-])ccc1N
inactive: Potency [1] | Potency [2] | activation [12] 0.911% | max response [3] -7.44% | outcome [5] | Potency [6] | max response [7] -20.9% | max response [8] -5.02% | Potency [9] | max response [10] 2.26% | outcome [11]

CCCC(C)CO (stereo not given)
inactive: Potency [13] | Potency [2] | activation [12] -0.17% | Potency [4] | outcome [5] | Potency [6] | max response [7] 13.6% | max response [8] -5.68% | Potency [9] | max response [10] 0.794% | outcome [11]

CC(=O)c1cccc([N+](=O)[O-])c1
inactive: Potency [13] | Potency [2] | activation [12] 1.48% | max response [3] 0.67% | outcome [5] | max response [7] 17.8% | max response [8] -8.78% | Potency [9] | max response [10] -2.86% | outcome [11]

C=CCOC(=O)CCCCCCCC
inactive: Potency [2] | Potency [14] | activation [12] -2.14% | Potency [4] | outcome [5] | max response [7] 3.3% | max response [8] -7.54% | Potency [9] | max response [10] -5.54% | outcome [11]

C1COC1
inactive: Potency [13] | Potency [2] | activation [12] -0.727% | max response [3] 0.481% | Potency [4] | outcome [5] | Potency [6] | max response [7] -0.519% | max response [8] 7.71% | Potency [9] | max response [10] -0.345% | outcome [11]
